SMILES strings stand for the structures. Structures can show the parent of a compound that is named as a salt.

This note sets out measurements from the supplement of paper PMC10127200.

For this assay, the system named is DU145. Briefly: Euclidean distance of Cell Painting phenotypic profile (signed KS, 77 features) to DMSO centroid (dimensionless distance); 5 or 10 uM (library dependent); higher = stronger phenotypic change vs DMSO (phenoactivity). The settings on record: 48 h. An outline of the steps:
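At 10 or 5 uM, as set by the library, and 0.1% DMSO final, compounds were applied for 48 h to five cancer lines and one healthy fibroblast line. Stained cells were imaged confocally at 20X in 9 fields per well, and Harmony extracted 77 features scored as signed Kolmogorov-Smirnov statistics against vehicle wells on the same plate. Profiles underwent plate-position correction, correlation weighting and replicate averaging at the top dose. Phenoactivity is the Euclidean distance from each such profile to the median vehicle profile.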
Consider `Cn1cnc2c1c(=O)[nH]c(=O)n2C` [Theobromine], for which the Euclidean distance was 0.727.
With `Nc1nc(OCc2cc(Br)cs2)c2[nH]cnc2n1` [Lomeguatrib] the figure was 1.15; with `Cc1nnc(SCC2=C(C(=O)O)N3C(=O)[C@@H](NC(=O)Cn4cnnn4)[C@H]3SC2)s1` [Cefazolin Sodium], 0.958.
With `c1ccc2[nH]c(-c3cscn3)nc2c1` [Thiabendazole] the figure was 1.31; with `CCC(Cc1c(I)cc(I)c(N)c1I)C(=O)O` (stereo not drawn) [Iopanoic acid], 0.812; with `CCOC(=O)[C@H](CCc1ccccc1)N[C@H]1CS[C@H](c2cccs2)CN(CC(=O)O)C1=O` [Temocapril HCl], 0.716.
With `C[C@]12CC[C@@H]3c4ccc(O)cc4C[C@@H](CCCCCCCCC[S+]([O-])CCCC(F)(F)C(F)(F)F)[C@H]3[C@@H]1CC[C@@H]2O` (stereo partly drawn) [Fulvestrant] the figure was 0.894.
Turning to `N#CC[C@H](C1CCCC1)n1cc(-c2ncnc3[nH]ccc23)cn1` [Ruxolitinib Phosphate], the Euclidean distance is 1.41.
As for `C[S+](CC[C@H](N)C(=O)[O-])C[C@H]1O[C@@H](n2cnc3c(N)ncnc32)[C@H](O)[C@@H]1O` (stereo partly drawn) [Ademetionine], the figure is 0.772; as for `OC[C@@H](O)[C@@H](O)[C@H](O)[C@H](O)CO` [D-Mannitol], 0.826; as for `COC(=O)c1ccc(O)cc1` [Methyl 4-hydroxybenzoate], 0.654.
With `CCCCC1C(=O)N(c2ccccc2)N(c2ccccc2)C1=O` [Phenylbutazone] the figure was 1.5.
As for `Cc1nc2n(c(=O)c1CCN1CCC(c3noc4cc(F)ccc34)CC1)CCCC2` [Risperidone], the figure is 0.723.
